How the values were obtained:
Conditions in all cases: concentration: 1 μM, replicates: in singlicate; n = 1
VPS34 = test system: T1, VPS34
T1 construct: gene PIK3C3

VRK2 = test system: VRK2
WEE1 = test system: WEE1
WEE2 = test system: WEE2
WNK1 = test system: WNK1
WNK2 = test system: WNK2
WNK3 = test system: WNK3
WNK4 = test system: WNK4
YANK1 = test system: T2, YANK1
T2 construct: gene STK32A

YANK2 = test system: T3, YANK2
T3 construct: gene STK32B
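Further: KINOMEscan kinase panel screen.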

| Compound | %Inh (VPS34) | %Inh (VRK2) | %Inh (WEE1) | %Inh (WEE2) | %Inh (WNK1) | %Inh (WNK2) | %Inh (WNK3) | %Inh (WNK4) | %Inh (YANK1) | %Inh (YANK2) |
| --- | --- | --- | --- | --- | --- | --- | --- | --- | --- | --- |
| c1ccc(-c2cc(-c3c[nH]nc3-c3ccccn3)ccn2)cc1 [GW576604] | 18% | 2% | 2% | 0% | 0% | 18% | 0% | 11% | 12% | 0% |
| Cc1cccc(-c2nc(Nc3ccc4ncsc4c3)c3ccccc3n2)n1 [GW867588] | 0% | 0% | 8% | 6% | 0% | 6% | 31% | 0% | 0% | 0% |
| O=C1NC(=O)C(N2CCc3ccccc32)=C1c1cccc(Cl)c1 [SB-408010] | 0% | 0% | 0% | 4% | 0% | 14% | 0% | 89% | 0% | 19% |
| Fc1ccc(-c2nn3c(OCC(F)(F)F)cccc3c2-c2ccncc2)cc1 [GW514784] | 2% | 33% | 10% | 0% | 14% | 0% | 27% | 38% | 30% | 24% |
| [2H]C([2H])(c1cccc(C(F)(F)F)c1C)n1ccn2c(=O)nc(N3CCOCC3)cc12 [GSK2336394] | 0% | 0% | 9% | 10% | 7% | 0% | 28% | 36% | 11% | 0% |

From article PMC5540273 (PLoS ONE, 2017)
